# CYP2C9 activ: CYP2C9 (human) activation; P11712; recombinant CYP2C9, luciferin-H conversion, luminescence; hits give high values; factor 1 = untreated enzyme, 0 = blocked; activation factor at 5 µM; actives 1.4% (n = 96,000);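 active = activation factor of 2 or more for CYP2C9 at a 5 µM dose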;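 also: 0 = sulfaphenazole-blocked wells and 1 = vehicle-only wells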
# Pyk2 oligo antag: Pyk2 (human) oligomerization antagonism; actives 0.83% (n = 99,000); Q293 cells, Pyk2 FERM NanoBiT luminescence; hits give low values; AID 1347419; z-score (the deposit names both 25 µM and 10 µM); Q14289;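 active = Z-score of -3 or lower, scaled per plate to the spread of control and sample wells; inactive = z-score above -3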;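 also: negative z-score means lost luminescence so less FERM oligomerization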
# CYP2C19 inhib: human CYP2C19 inhibition; P33261; CYP2C19 Supersomes, luciferin-H EGE luminescence, 30 min; inhibition, % at 5 µM; actives 21% (n = 96,000); AID 778;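 active = CYP2C19 inhibition above a set limit at 5 µM in the primary screen, cut at about 50% in these data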;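 also: plate controls were negative control wells for no effect and 2.5 mM tranylcypromine positive control for full effect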
# CYP2C9 inhib: human CYP2C9 inhibition; P11712; CYP2C9 Supersomes, luciferin-H conversion, luminescence; inhibition, % at 5 µM; actives 20% (n = 96,000); AID 777;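 active = blocking of liver enzyme CYP2C9 beyond about 50% at 5 µM, limit read from the data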
# CYP2C19 activ: activators of human cytochrome P450 2C19. P33261. recombinant CYP2C19, luciferin-H EGE luminescence; hits give high values; 0 = fully inhibited enzyme, 1 = untreated enzyme. activation factor at 5 µM. 96,000 tested, under 10 active;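 active = activation factor of at least 2 at 5 µM in the primary screen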;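 also: 0 = wells with 2.5 mM tranylcypromine and 1 = vehicle-only wells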
# Active calls of the source: *; nt = no result given. Hits are enriched below; roughly 28% of the tested compounds scored in any of these assays.
SMILES,CYP2C9 activ,Pyk2 oligo antag,CYP2C19 inhib,CYP2C9 inhib,CYP2C19 activ
COc1cccc(NC(=O)N(CCCN2CCOCC2)C(C)c2cc3cccc(OC)c3o2)c1 (stereo not drawn),0.3,0.03,66.5*,66.9*,0.3
CN1C(=O)C(=O)N(CC(=O)N2CCc3ccccc32)C1=O,0.9,-0.13,9.7,10.5,0.9
COc1ccc(/C=C2/C(=O)N=C(N)N2C)cc1OC,1,0.55,4.5,2.1,1
COc1ccc(-c2nc(C#N)c(NCC3CCCO3)o2)cc1 (stereo not drawn),0.3,-0.63,58.6*,68.3*,0.4
O=C(Nc1ccccc1)C1=C(N2CCOCC2)/C(=C/c2cccnc2)CC1,0.3,-0.39,87.1*,66.7*,0.1
O=S(=O)(NCCSc1nnnn1-c1ccccc1)c1cccs1,0.9,-0.19,98.6*,6.4,0
COc1ccc(-c2cn3cc(Cl)ccc3n2)cc1OC,0.2,-0.29,79.7*,78.9*,0.2
O=C(CN(Cc1ccco1)C(=O)CNS(=O)(=O)c1ccc(F)cc1)NCCc1ccccc1,0.4,-0.37,65.4*,61.0*,0.3
N#Cc1c(SCC(N)=O)nc(-c2ccccc2)c2c1CCCC2,0.9,-0.43,-1.7,5.5,1
O=C(CN1C(=O)C2C3C=CC(C3)C2C1=O)N1CCc2ccccc2C1 (stereo not drawn),1.1,0.35,-8.1,-14.2,1.1
Cc1cccc(C)c1-n1c(SCC(=O)NCc2ccco2)nc2ccccc2c1=O,0.7,-1.34,44.4,32.0,0.6
COc1ccc(CNC(=O)COc2ccc([N+](=O)[O-])cc2)cc1,0.7,1.39,28.2,29.1,0.7
CCN(CC)C(=O)C(=O)c1cccn1-c1cccc(Cl)c1C#N,0.6,-0.35,81.0*,42.6,0.2
Cc1nc(N2CCOCC2)[nH]c(=O)c1CCC(C)C,1.3,-0.27,-10.4,-31.0,1.1
CC(C)c1ccc(NC(=O)Cn2cccc2C2=NC(c3ccccc3)CO2)cc1 (stereo not drawn),nt,-2.95,nt,nt,nt
CC1Cc2ccccc2N1C(=O)CSc1nnc2n1C(C)(C)Cc1ccccc1-2 (stereo not drawn),0.4,-2.31,73.9*,56.3*,0.3
CC(Sc1nnnn1C)C(=O)Nc1ccc(Oc2ccccc2)cc1 (stereo not drawn),0.5,-0.91,62.9*,45.7,0.4
CCCS(=O)(=O)N1CCN(Cc2ccccc2OCC)CC1,1,0.44,75.1*,3.9,0.2
COc1ccc(N2C(=O)c3ccccc3NC23CCCCC3)cc1,0.4,0.26,48.6,63.5*,0.5
CCOC(=O)CN1C(=O)COc2ccc(C(C)(C)C)cc21,0.9,0.54,42.4,10.0,0.6
CSc1nc(N)nc(SCC(=O)OC(C)C)c1C#N,0.4,0.67,11.0,56.6*,0.9
CCOC(=O)c1[nH]cnc1C(=O)NC(C)C,nt,0.96,nt,nt,nt
Cc1ccc(S(=O)(=O)C(C)C(=O)c2ccc3c(c2)OCCO3)cc1 (stereo not drawn),1.1,1.06,87.4*,-12.7,0.1
CCCCOc1ccc(NC(=O)CSc2nnnn2C)cc1,1.1,-0.3,-23.3,-9.4,1.2
Cc1ccc(CCNc2ccccc2C)cn1,nt,1.46,nt,nt,nt
SMILES,CYP2C9 activ,Pyk2 oligo antag,CYP2C19 inhib,CYP2C9 inhib,CYP2C19 activ
Cc1nc2[nH]c(=O)c3c(n2n1)NC1=C(C(=O)CC(C)(C)C1)C3c1ccc(F)cc1 (stereo not drawn),1,1.17,-8.9,-4.6,1.1
O=C(c1ccccc1)c1cn[nH]c1-c1ccccc1O,0.8,0.49,25.9,20.6,0.7
COC(=O)COc1ccc(S(=O)(=O)NCc2ccco2)cc1Cl,1,0.25,57.9*,1.0,0.4
CCC12CN(C(=O)c3ccc(OC)cc3)CC(CC)(CN(C(=O)c3ccc(OC)cc3)C1)C2=O,0.9,0.5,58.1*,9.1,0.4
COc1ccc(CCN(Cc2cccs2)S(=O)(=O)c2ccc(-n3cnnn3)c(OC)c2)cc1OC,0.4,-1.12,50.1*,55.1*,0.5
CCN(CC)S(=O)(=O)c1cccc(NC(=O)COC(=O)c2cc(C)oc2C)c1,0,0.24,64.1*,96.5*,0.4
CCOc1ccccc1NC(=O)CN1C(=O)COc2ccc(Cl)cc21,1,nt,50.5*,2.5,0.5
Cc1c2cnn(-c3ccccc3)c(=O)c2c(C)n1CCCC(=O)N1CCN(c2ncccn2)CC1,0.6,0.58,40.9,36.1,0.6
COc1ccc(C)cc1S(=O)(=O)Nc1ccccc1C,0.4,-0.35,85.3*,62.5*,0.1
CON(C)c1nc(OCCNC(=O)OCc2ccc(Cl)cc2C)nc(N(C)C)n1,nt,0.31,nt,nt,nt
Cc1ccc(S(=O)(=O)Oc2ccc3c(c2)O/C(=C\c2cccnc2)C3=O)cc1,0.1,-3.01*,72.5*,91.1*,0.3
c1ccc(COn2nnc3ccccc32)c(COn2nnc3ccccc32)c1,0.1,-1.93,99.1*,93.4*,0
COc1ccccc1CN(Cc1cc2cc(C)ccc2[nH]c1=O)Cc1nnnn1Cc1ccco1,0,0.33,98.7*,97.7*,0
O=C(O)C1CC(=O)N(c2ccc(OCc3ccc(Cl)cc3Cl)cc2)C1 (stereo not drawn),1.3,0.18,3.5,-27.5,1
O=C(CCN1CCc2ccccc2C1)Nc1ccccc1,0.4,0.6,91.4*,60.5*,0.1
CCOC(=O)CNc1c(-c2ccc(OC)cc2)nc2ccc(Cl)cn12,nt,0.53,nt,nt,nt
O=C(NCCCN1CCOCC1)c1cc(-c2ccc3c(c2)OCO3)nc2ccccc12,0.5,nt,12.2,54.3*,0.9
COc1ccc(NC(=O)CSc2nnc(Cc3cccn3C)n2-c2ccc(C)cc2)cc1OC,0.7,2.55,9.2,26.1,0.9
CC(=O)Nc1ccc(NC2=Nc3ccccc3N3C2=Nc2c(c(C)nn2-c2ccccc2)C3c2ccccc2)cc1 (stereo not drawn),0.6,-2.63,19.0,42.5,0.8
CCOC(=O)c1ccccc1Oc1c(F)c(F)nc(NCCO)c1F,0.5,0.02,62.4*,50.6*,0.4
COc1ccc(C(c2nnnn2C2CCCC2)N2CCc3ccccc3C2)cc1OC (stereo not drawn),0.7,-2.17,47.1,29.4,0.5
COc1ccccc1NS(=O)(=O)c1cccc2cccnc12,0.7,nt,70.0*,30.9,0.3
Brc1ccc(-c2nc(-c3ccccc3)no2)o1,0.9,0.02,6.0,9.5,0.9
Cc1nc(NNC(=O)c2ccc(Cl)cc2Cl)cc(-c2ccccc2)n1,0.5,-0.42,-7.7,51.3*,1.1
O=c1c(-c2nc3ccccc3s2)cccn1Cc1ccc(Cl)c(Cl)c1,0.3,-0.62,-13.4,73.7*,1.1
CCCCOC(=O)C1=C(C)Nc2ncnn2C1c1cccc(OC)c1 (stereo not drawn),0.5,-1.51,67.6*,50.6*,0.3
c1ccc2c(-c3ccncc3)c[nH]c2c1,0.1,0.49,85.3*,93.4*,0.1

# Screens from PubChem BioAssay.
